Assay results as given in PubChem BioAssay (NCI).
This is part of a sample that, as a whole, favours compounds with a hit. Of some 83,000 tested, about 20% had one in any assay.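 Cells were grown in 96-well plates and exposed to the test compound at a single concentration for 48 hours; results are reported as percent growth, with values below 10 considered active.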 A number with no mark means an inactive call. Active and inactive are the calls of the source.

Assays:
Assay in all cases: NCI-60 one-dose screen, 48 h (100 = growth as untreated, 0 = no growth, -100 = all killed)
Details in all cases: 10 µM unless noted
[1] = system: NCI-H23 lung
[2] = system: NCI-H226 lung
[3] = system: NCI-H322M lung
[4] = system: HOP-62 NSCLC
[5] = system: NCI-H460 lung
[6] = system: HOP-92 NSCLC
[7] = system: NCI-H522 lung
[8] = system: A549/ATCC NSCLC
[9] = system: 786-0 renal
[10] = system: COLO 205 colon

SMILES	growth [1]	growth [2]	growth [3] [%]	growth [4]	growth [5]	growth [6]	growth [7]	growth [8]	growth [9]	growth [10]
CCN1C(=O)N[C@H]2[C@@H]3NC(=O)c4ccc(Cl)n4[C@@H]3C[C@]21O	6.06% (active)	5.43% (active)	11.7	-4.56% (active)	2.06% (active)	3.95% (active)	-26.9% (active)	9.08% (active)	-4.85% (active)	-29.5% (active)
C#CCC1(c2ccc(F)c(F)c2)NS(=O)(=O)c2ccccc21 (stereo not given)	98.1%	103%	90.5	86.2%	108%	106%	65.5%	76.9%	101%	110%
O=S=Nc1ccc([N+](=O)[O-])cc1	95%	108%	95	89.6%	102%	107%	81.5%	78.8%	92.1%	106%
COc1ccc(-c2nc3sccn3c2-c2ccnc(NCCCNS(=O)(=O)c3ccc(F)cc3)n2)cc1	1.5% (active)	-4.69% (active)	41.2	30.9%	19.5%	44.2%	-1.46% (active)	14%	35.5%	1.87% (active)
COc1ccc(OC)c(C(=O)c2oc3ccc(Br)cc3c2N)c1	24.7%	55.9%	20.9	33.6%	8.36% (active)	4.96% (active)	-2.14% (active)	12.2%	38%	-16.1% (active)
Cc1cccc2cc(/C=C/C(=O)/C=C/c3ccc(Cl)cc3)c(=O)[nH]c12	62.8%	62.1%	88.8	64.6%	73.1%	96.3%	48.4%	65.6%	14.5%	37.8%
CCC(c1ccc(OC)cc1)C(CC)c1ccc(O)c(CN2CCCC2)c1 (stereo not given)	9.32% (active)	31.7%	14.4	30.9%	-47.2% (active)	-34.7% (active)	22.8%	33.1%	4.61% (active)	-85% (active)
COc1cc(C2CC(c3c(C)[n+]([O-])c4ccccc4[n+]3[O-])=NN2)cc(OC)c1OC (stereo not given)	99.6%	100%	119	106%	112%	87.8%	104%	113%	102%	102%
Nc1c(C(=O)Nc2ccccc2)sc2nc3c(cc12)CN(Cc1ccccc1)CC3	79.1%	45.2%	50	52.1%	32.8%	20.2%	80.2%	54.2%	28.8%	97.8%
COc1ccc(/C=C/c2nc(N3CCOCC3)c3nc(Cl)c(Cl)cc3n2)cc1OC	99.7%	102%	145	115%	106%	105%	83.1%	96.5%	99.8%	105%
O=P([O-])(O)OP(=O)([O-])O.[NH-][C@H]1CCCC[C@@H]1[NH-].[OH-].[OH-].[Pt+4]	102%	108%	115	111%	106%	114%	93.4%	92.1%	107%	110%
CCC(c1cccc(Br)c1)C(C(=O)O)c1ccc(OC)cc1 (stereo not given)	102%	108%	111	96.1%	107%	93.6%	91.5%	102%	104%	120%
C/C(=N\NC(=O)CC#N)c1cc2cc(Cl)ccc2o1	97.2%	94.6%	97.2	92.8%	94.2%	-13.3% (active)	84.4%	111%	105%	99.7%
CC[C@]1(O)C[C@@H]2CN(Cc3c([nH]c4ccccc34)[C@@](C(=O)OC)(c3cc4c(cc3OC)N(C)[C@H]3[C@@](O)(C(=O)OC)[C@H](OC(C)=O)[C@]5(CC)[C@@H]6C[C@@H]6CN6CC[C@]43[C@@H]65)C2)C1	25.7%	50.2%	44.7	38.8%	6.73% (active)	-12% (active)	-20.3% (active)	22.2%	21.4%	-49.5% (active)
Nc1c(C(=O)Nc2cccc([N+](=O)[O-])c2)sc2nc3c(cc12)C(O)CCC3 (stereo not given)	67.6%	80.8%	78.2	55.1%	28.2%	72.1%	28.3%	39.2%	68.7%	40.8%
Oc1ccc(Cl)cc1-c1cc(-c2ccc(Cl)cc2)n[nH]1	49.8%	64.4%	55.5	55.9%	40.4%	42.9%	47.5%	49.3%	84.6%	73.7%
COc1ccc(-n2c(C)cc(-c3ccccc3)c2C)cc1	33.9%	57.3%	93.5	82.4%	46.8%	24.6%	29.5%	40.7%	35%	39.4%
Nc1nc(-c2ccccc2)cs1	111%	93.3%	109	97%	109%	101%	102%	95.6%	105%	108%
C=CCc1cc(Cl)cc2c(OC(C)=O)c(C(C)=O)c(-c3ccccc3)nc12	91.8%	103%	106	89.2%	106%	105%	96.4%	102%	107%	108%
CCN(CC)c1cc(/C=C/c2ccc(OC)c(OC)c2)nc2cc(F)c(F)cc12	-2.87% (active)	24.6%	90.9	-78.8% (active)	84.9%	-53.2% (active)	33.9%	64.8%	-18.7% (active)	105%
